Key:
Test in all cases: log2 ratio of Biotin-Ahx-Ub-VS probe labelling (fragment/DMSO); higher = less target engagement (more negative = stronger competition), active = hit call of the paper (q ≤ 0.05, log2 ratio ≤ -1)
Conditions in all cases: compound concentration: 200 uM; treatment time: 3 h
USP34 = USP34 (UniProt Q70CQ2)
Procedure, shortened: (§1)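 The table lists average log2 ratios of fragment over vehicle, from an unpaired t-test on global-median-normalised Spectronaut label-free quantities. Proteins with ≥2 unique peptides were used. Samples were HEK293T lysate (495 µg) treated in triplicate with fragment at 200 µM or vehicle for 3 h, then with Biotin-Ahx-Ub-VS (0.5 µM final) for 1 h, with labelled DUBs NeutrAvidin-enriched and run by diaPASEF LC-MS/MS.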

USP36 = target: T1, USP36 (UniProt Q9P275)
T1 sequence (whole entry): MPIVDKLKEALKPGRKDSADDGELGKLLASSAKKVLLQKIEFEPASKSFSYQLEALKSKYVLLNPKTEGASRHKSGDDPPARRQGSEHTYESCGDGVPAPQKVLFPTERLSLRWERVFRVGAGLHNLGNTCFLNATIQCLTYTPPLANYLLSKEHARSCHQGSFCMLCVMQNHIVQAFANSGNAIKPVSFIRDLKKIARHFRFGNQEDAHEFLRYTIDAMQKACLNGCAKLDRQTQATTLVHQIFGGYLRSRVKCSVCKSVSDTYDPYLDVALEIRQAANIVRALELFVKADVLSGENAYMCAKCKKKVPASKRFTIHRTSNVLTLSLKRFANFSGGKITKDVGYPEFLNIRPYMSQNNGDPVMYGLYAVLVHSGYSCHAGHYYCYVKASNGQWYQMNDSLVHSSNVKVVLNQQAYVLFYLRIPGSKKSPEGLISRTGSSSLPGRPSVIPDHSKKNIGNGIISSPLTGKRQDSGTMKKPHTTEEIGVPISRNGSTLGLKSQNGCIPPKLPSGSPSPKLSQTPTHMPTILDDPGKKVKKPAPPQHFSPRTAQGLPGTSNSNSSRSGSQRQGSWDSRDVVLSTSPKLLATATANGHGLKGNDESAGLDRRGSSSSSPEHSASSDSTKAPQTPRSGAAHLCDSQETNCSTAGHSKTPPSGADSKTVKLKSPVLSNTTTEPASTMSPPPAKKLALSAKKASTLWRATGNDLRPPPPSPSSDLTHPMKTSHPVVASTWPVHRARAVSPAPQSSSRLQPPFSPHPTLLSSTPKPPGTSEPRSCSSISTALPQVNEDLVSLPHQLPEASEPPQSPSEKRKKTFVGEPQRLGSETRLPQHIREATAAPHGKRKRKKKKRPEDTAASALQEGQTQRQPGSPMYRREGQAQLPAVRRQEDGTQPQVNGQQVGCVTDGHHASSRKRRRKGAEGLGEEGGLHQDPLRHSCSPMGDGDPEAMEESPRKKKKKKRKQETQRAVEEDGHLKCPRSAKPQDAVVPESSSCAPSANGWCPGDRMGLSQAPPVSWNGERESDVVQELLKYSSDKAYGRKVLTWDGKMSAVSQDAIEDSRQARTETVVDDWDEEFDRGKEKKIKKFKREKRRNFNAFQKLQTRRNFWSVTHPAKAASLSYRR
Procedure, shortened: as §1

USP38 = target: T2, USP38 (UniProt Q8NB14)
T2 sequence (whole entry): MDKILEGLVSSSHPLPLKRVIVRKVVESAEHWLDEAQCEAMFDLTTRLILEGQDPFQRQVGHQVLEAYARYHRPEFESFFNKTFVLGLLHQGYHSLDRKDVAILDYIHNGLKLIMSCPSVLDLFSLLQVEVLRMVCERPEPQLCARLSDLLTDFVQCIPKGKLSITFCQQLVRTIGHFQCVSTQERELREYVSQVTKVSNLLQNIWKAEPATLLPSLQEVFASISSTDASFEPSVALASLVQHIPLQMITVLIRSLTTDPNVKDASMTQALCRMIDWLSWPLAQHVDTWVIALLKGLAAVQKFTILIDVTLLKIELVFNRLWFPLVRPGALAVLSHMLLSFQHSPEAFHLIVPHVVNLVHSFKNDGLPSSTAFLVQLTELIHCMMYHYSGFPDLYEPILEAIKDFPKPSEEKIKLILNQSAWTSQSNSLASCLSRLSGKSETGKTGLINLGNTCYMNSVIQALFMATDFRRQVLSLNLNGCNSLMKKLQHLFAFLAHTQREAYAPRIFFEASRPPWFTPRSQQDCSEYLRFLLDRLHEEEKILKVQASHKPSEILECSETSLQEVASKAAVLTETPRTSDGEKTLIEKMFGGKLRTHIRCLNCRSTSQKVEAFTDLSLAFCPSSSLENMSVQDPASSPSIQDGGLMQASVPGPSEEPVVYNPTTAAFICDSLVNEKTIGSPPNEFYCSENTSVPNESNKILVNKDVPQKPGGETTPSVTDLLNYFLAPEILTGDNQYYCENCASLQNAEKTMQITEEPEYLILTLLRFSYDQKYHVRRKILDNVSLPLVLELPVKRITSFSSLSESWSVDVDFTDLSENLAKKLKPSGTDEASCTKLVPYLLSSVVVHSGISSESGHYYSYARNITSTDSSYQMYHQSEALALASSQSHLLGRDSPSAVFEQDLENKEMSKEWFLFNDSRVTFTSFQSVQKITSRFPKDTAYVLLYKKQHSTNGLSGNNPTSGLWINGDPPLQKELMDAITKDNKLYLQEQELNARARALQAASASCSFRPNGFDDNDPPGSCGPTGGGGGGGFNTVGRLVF
Procedure, shortened: as §1

USP39 = target: T3, USP39 (UniProt Q53GS9)
T3 sequence (whole entry): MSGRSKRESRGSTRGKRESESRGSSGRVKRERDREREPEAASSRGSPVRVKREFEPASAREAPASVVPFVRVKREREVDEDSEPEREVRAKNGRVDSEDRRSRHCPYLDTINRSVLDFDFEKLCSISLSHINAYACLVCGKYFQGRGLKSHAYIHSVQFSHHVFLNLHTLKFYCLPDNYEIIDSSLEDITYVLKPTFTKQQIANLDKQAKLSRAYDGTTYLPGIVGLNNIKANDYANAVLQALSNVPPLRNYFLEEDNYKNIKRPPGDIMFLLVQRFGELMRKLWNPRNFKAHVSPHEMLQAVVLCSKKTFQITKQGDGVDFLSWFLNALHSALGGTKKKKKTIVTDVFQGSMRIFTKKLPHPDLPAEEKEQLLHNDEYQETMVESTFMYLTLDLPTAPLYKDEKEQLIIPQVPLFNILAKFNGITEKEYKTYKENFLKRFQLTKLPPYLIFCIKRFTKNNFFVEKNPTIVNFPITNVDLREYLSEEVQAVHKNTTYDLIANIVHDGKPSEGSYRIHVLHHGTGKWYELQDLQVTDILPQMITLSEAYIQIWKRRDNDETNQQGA
Procedure, shortened: as §1

USP4 = target: T4, USP4 (UniProt Q13107)
T4 sequence (whole entry): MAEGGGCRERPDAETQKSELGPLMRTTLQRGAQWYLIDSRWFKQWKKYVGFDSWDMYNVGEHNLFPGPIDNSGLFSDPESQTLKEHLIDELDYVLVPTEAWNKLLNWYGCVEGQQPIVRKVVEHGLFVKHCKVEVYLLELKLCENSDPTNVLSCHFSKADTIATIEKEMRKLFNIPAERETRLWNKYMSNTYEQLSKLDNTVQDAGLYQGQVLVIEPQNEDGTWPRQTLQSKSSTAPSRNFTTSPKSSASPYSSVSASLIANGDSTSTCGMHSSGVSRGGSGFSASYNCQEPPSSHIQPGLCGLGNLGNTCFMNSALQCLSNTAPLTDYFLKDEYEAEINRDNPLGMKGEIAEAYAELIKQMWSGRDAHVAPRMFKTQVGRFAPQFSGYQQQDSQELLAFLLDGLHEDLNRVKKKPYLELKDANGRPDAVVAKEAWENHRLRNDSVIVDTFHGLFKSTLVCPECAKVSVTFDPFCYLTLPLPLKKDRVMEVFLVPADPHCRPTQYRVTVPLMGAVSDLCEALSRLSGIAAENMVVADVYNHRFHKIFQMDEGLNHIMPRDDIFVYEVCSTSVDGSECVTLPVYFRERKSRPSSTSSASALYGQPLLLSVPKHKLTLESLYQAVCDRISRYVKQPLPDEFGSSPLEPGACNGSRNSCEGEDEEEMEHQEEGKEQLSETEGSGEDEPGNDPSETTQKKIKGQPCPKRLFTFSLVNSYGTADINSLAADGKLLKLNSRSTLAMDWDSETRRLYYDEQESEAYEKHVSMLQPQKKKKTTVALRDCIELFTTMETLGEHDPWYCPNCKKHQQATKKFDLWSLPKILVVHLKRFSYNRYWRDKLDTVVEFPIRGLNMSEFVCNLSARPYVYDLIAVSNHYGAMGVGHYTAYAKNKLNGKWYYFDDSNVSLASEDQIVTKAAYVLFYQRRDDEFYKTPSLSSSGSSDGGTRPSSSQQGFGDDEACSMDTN
Procedure, shortened: as §1

Measured: log2 ratio of Biotin-Ahx-Ub-VS probe labelling

Chain of USP34 (Q70CQ2 whole entry, the tested form may be a part): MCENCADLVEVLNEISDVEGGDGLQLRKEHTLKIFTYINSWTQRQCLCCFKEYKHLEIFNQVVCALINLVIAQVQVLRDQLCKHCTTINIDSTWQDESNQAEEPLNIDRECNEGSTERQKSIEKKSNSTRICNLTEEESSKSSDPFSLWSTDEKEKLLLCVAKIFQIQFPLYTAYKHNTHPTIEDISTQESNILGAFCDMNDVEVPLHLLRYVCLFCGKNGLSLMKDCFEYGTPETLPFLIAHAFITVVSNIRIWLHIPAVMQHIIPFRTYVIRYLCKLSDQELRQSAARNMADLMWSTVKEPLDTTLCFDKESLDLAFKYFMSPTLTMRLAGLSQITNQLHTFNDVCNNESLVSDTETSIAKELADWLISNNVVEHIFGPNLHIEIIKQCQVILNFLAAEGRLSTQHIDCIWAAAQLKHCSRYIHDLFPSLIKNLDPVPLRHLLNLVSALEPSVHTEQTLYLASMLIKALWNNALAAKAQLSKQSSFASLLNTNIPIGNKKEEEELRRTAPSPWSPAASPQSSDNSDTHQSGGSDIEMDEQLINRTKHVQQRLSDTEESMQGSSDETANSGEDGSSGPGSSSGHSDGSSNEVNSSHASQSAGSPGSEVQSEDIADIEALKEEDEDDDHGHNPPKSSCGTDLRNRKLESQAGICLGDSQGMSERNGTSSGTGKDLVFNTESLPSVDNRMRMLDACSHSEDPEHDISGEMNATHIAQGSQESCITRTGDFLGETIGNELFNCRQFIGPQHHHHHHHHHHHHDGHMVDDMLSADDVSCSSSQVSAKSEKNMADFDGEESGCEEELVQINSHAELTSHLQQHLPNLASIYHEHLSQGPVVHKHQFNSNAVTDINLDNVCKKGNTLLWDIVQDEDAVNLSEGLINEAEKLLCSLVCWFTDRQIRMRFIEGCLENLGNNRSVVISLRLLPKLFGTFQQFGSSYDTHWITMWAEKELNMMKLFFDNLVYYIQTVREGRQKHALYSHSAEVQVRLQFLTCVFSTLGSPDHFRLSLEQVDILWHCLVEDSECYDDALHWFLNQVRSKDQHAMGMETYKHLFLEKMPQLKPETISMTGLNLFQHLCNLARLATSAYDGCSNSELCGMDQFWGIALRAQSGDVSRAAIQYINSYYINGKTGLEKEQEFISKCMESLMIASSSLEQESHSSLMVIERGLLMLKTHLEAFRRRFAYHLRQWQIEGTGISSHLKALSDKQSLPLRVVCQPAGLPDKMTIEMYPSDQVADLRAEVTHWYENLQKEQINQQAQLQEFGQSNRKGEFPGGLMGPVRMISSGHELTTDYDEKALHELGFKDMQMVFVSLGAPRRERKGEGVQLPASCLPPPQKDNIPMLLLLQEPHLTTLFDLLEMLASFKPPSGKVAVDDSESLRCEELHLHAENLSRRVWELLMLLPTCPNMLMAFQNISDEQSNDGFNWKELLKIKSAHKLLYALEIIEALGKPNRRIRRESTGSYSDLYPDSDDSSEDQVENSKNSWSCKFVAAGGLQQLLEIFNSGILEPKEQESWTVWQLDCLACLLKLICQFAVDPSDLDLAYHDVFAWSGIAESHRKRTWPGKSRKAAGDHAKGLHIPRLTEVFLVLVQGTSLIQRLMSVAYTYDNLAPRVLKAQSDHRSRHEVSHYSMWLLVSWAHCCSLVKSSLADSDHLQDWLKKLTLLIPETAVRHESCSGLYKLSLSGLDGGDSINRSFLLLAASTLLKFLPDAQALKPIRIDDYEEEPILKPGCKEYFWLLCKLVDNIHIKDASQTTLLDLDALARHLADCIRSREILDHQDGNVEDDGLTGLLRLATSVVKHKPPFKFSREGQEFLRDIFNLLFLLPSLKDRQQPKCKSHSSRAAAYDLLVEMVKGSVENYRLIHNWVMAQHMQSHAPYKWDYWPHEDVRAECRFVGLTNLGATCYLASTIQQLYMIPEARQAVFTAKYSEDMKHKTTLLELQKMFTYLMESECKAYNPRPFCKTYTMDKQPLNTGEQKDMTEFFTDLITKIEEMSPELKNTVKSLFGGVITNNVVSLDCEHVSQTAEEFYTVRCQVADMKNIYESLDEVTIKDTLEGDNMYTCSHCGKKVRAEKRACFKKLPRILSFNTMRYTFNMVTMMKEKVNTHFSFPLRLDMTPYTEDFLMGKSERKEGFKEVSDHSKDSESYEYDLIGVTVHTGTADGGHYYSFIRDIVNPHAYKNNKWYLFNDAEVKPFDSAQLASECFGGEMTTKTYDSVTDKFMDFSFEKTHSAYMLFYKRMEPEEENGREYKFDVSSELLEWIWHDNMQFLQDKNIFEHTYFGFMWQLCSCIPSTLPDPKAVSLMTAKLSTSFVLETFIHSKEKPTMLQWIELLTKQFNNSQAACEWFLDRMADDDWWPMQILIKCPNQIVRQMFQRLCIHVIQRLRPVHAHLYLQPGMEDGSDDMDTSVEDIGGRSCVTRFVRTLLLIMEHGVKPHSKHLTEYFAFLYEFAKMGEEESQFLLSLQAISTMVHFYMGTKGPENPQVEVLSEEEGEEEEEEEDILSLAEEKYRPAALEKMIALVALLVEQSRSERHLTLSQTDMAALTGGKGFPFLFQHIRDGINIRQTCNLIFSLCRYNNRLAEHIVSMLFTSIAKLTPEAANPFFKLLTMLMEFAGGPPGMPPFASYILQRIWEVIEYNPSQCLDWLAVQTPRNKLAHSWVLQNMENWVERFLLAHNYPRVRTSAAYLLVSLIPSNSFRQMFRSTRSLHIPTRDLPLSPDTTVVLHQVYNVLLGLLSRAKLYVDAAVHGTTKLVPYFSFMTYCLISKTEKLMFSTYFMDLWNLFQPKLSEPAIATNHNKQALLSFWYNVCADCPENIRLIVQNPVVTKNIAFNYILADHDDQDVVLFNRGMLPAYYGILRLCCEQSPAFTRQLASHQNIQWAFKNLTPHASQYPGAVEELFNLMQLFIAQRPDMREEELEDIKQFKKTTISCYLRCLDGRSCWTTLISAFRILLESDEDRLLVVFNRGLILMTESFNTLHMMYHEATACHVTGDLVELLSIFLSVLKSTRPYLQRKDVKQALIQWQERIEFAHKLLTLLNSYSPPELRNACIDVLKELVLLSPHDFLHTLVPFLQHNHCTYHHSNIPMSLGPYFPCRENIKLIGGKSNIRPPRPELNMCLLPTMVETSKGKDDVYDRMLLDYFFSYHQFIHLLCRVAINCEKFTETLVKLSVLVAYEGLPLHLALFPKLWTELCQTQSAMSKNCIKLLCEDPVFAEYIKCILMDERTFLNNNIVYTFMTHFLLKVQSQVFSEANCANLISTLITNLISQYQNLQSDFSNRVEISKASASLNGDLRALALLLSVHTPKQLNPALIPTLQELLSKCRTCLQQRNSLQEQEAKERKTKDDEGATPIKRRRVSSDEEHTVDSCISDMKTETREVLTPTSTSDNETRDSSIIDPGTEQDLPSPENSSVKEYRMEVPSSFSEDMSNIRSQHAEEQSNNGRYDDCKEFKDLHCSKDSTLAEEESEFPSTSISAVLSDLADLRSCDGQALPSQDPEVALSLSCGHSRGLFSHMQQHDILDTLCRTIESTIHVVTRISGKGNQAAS

Cn1cc(CN(Cc2ccc(Cl)cc2)C(=O)CCl)cn1
inactive: USP34 -0.228 | USP36 0.253 | USP38 -0.245 | USP39 -0.193 | USP4 -0.316

Reference: the supplement of paper PMC11732987, “Enantioselective OTUD7B fragment discovery through chemoproteomics screening and high-throughput optimisation” (Communications Chemistry, 2025)
